# DT40 TDP1 CPT – DT40-hTDP1 cell growth loss with CPT. Potency, µM (series often up to 46.2 µM), inactives show at the highest dose activity change, negative = growth inhibition, actives largely listed as inhibitors. AID 686979. chicken DT40 Tdp1-/-;hTDP1 cells + 20 nM CPT, ATP luminescence, 48 h. 12% of 420,000 active; also: potency is read from the fitted curve at half-maximal effect; nearly all actives have a fitted effect of over 55% in size
#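 Cell growth measured by CellTiter-Glo luminescence after a minimum 48 h, 37 C compound exposure with 20 nM CPT in Tdp1-knockout DT40 cells stably expressing hTDP1, seeded 400/well; qHTS titration format.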
# HT1080 IDH1KD tx – kills HT-1080 cells with IDH1 knockdown. HT-1080 IDH1 knockdown viability, ATP luminescence, 48 h. Potency, µM (series often up to 46.1 µM), for the others: at the highest dose activity, negative = toxicity, hits mostly cytotoxic. 2% of 360,000 active. AID 686971;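 also: potency is read from the fitted curve at half-maximal effect; 0% = DMSO wells and -100% = cell-free medium wells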
#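 Knockdown cells (IDH1KD HT-1080) received compounds 2 h after plating at 750 cells/well and were kept 48 h at 37 °C in 5% FBS RPMI. A CellTiter-Glo luminescence read gave % activity for curve fitting.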
# TDP1 cell noCPT – qHTS for Inhibitors of human tyrosyl-DNA phosphodiesterase 1 (TDP1): qHTS in cells in absence of CPT. DT40 Tdp1-/- hTDP1 cells, no CPT, ATP luminescence, 48 h. Potency, µM (top dose mostly 46.2 µM), inactives show top-dose activity change, negative = growth inhibition, usual class: inhibitors. 15% of 420,000 active. AID 686978, 2013; also: potency is read from the fitted curve at half-maximal effect; nearly all actives have a fitted effect of over 55% in size
#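 Cells were dispensed at 400 per well, compounds added by pin tool, plates incubated ≥48 hr at 37 °C, then CellTiter-Glo added for 30 min at room temperature before luminescence reading. Line: DT40 Tdp1-/- complemented with hTDP1; camptothecin omitted.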
# uPA generation – cell surface uPA generation inhibition; cell surface uPA generation assay, qHTS; 0.31% of 330,000 active; Potency, µM (titrated, usually from 38.3 µM), without a hit: top-dose activity change, negative = inhibition, actives largely listed as inhibitors; AID 540303; active = well fitted inhibition curve with a large enough effect; inconclusive = small, poorly fitted or top-dose-only effect; inactive = no such curve, though single readings can be large or run the other way; tested in mouse RAW 264.7 cells; also: potency is read from the fitted curve at half-maximal effect; nearly all actives have a fitted effect of over 55% in size
# IL1B secr inh – blocks inflammasome-driven IL-1 beta release; activity change, % at 57.5 µM; THP-1 LPS/ATP IL-1B secretion, AlphaLISA, 16 h; hits give low values; 4.7% of 360,000 active; AID 743279; in the data active = activity change below about -50%; inconclusive = mostly about -30% to -49%
#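 THP-1 cells pretreated 1 hr with compounds (up to 57.5 uM final), then stimulated with LPS (250 ng/mL final) plus ATP (1.25 mM final); secreted IL-1B measured by AlphaLISA after 16 hr, decreased signal indicating inhibition.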
# HT1080NT lethal – kills 2HG-producing HT-1080-NT fibrosarcoma cells; 1.6% of 360,000 active; AID 686970; Potency, µM (series often up to 46.1 µM), for inactives: at the top dose activity, negative = less viability, most hits filed as cytotoxic; HT-1080-NT fibrosarcoma viability, CellTiter-Glo ATP luminescence, 48 h;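 also: NT is the 2HG producing partner of a matched IDH1 knockdown line; potency is read from the fitted curve at half-maximal effect; 0% = DMSO-treated cells and -100% = media-only wells without cells; nearly all actives have a fitted effect of over 55% in size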
#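 Viability by CellTiter-Glo luminescence after 48 h compound exposure at 37C of HT-1080-NT cells (750/well, RPMI, 5% FBS). % activity scaled between DMSO wells and medium-only wells, then curve-fitted and categorized by curve class.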
# An asterisk follows results filed as active; ? = inconclusive; . = no result shown; [ ] = remark or other dose. Hits are enriched below; roughly 19% of the tested compounds scored in any of these assays. Unless noted, calls follow the shape of the dose curve; as a rule, active = well fitted curve in the direction sought with a large enough effect; inconclusive = small, poorly fitted or top-dose-only effect, or another doubt; inactive = no such curve, though single readings can be large; an effect the other way counts as inactive or inconclusive. Unless noted, % is scaled to controls: 0 for no effect and ±100 for the full control effect.
SMILES,DT40 TDP1 CPT,HT1080 IDH1KD tx,TDP1 cell noCPT,uPA generation,IL1B secr inh,HT1080NT lethal
COc1ccc(NC(=O)CCCNC(=O)c2ccc(Cl)cc2)cc1S(=O)(=O)N1CCCCC1,?,1.5%,20.6µM*,9.3%,-4.9,-3.3%
Cc1cc(N2CCCC2)nc(SCC(=O)c2ccccc2)n1,?,-11.3%,23.1µM*,1.8%,-16.9,2.3%
COC(=O)c1ccc(CSc2nnnn2Cc2ccccc2)cc1,0.1%,-2.3%,-16.1%,.,11.8,-3.0%
COc1ccc(C)cc1NC(=O)C(=O)NCC(c1cccnc1)N1CCN(c2ccccc2F)CC1 (configuration not stated),?,.,18.4µM*,.,.,.
CC(C)(C)NC(=O)C(c1ccc(C(F)(F)F)cc1)n1c(=O)c(-c2ccccc2)nc2ccccc21 (configuration not stated),18.4µM*,-0.4%,?,.,32.8,-0.7%
CN1CCN(S(=O)(=O)c2ccc(N3CCN(c4ccccc4Cl)CC3)nc2)CC1,20.6µM*,-2.6%,14.6µM*,3.1%,16.7,1.9%[9.24 µM]
COc1cccc(N2CC(O)Cn3c2nc2c3c(=O)n(CCCc3ccccc3)c(=O)n2C)c1 (configuration not stated),11.6µM*,-16.9%,16.4µM*,9.0%,-6.4,-3.4%
Cc1cc(C)nc(SCc2nnc(SCC(=O)O)n2-c2ccccc2)n1,1.9%,22.6%,-2.8%,0.4%,17.3,3.1%
CCN(CC)S(=O)(=O)c1cccc(-c2nnc(SCc3ncc(-c4ccccc4)o3)n2C)c1,?,-11.3%,18.4µM*,-8.8%,0.0,-7.8%
O=C(c1ccco1)N1CCC[C@@]2(CCN(c3ccncc3)C2)C1,13.2%,.,-29.8%,.,.,.
CCCCNC(=O)CCCCCn1c(=O)[nH]c2ccccc2c1=O,-28.2%,.,?,.,.,.
O=C(Nc1ccc(S(=O)(=O)Nc2ccc(F)cc2)cc1)c1ccc(CN2CCOCC2)cc1,?,?,18.4µM*,-7.1%,?,-26.1%
O=Cc1cc2ccccc2nc1SCCCF,?,7.31µM*,4.61µM*,-8.1%,47.8,16.4µM*
COc1ccc(C(=O)Nc2ccc(N3CCN(C(=O)c4cccs4)CC3)cc2)cc1Br,20.6µM*,-27.2%,18.4µM*,?,-23.1,-19.1%
CC[C@@]1(C(=O)OC)N[C@H](CN(C)S(=O)(=O)c2ccc(C(F)(F)F)cc2)[C@@H]2C(=O)N(C)C(=O)[C@@H]21,-1.5%,7.1%,-12.7%,8.6%,16.5,7.8%
O=C(Nc1ccc(S(=O)(=O)N2CCCC2)cc1)C1CC(=O)N(CCc2ccccc2)C1 (configuration not stated),?,-10.6%,?,.,-5.8,-6.1%
Cc1ccc(NC(=O)COC(=O)C2CCN(c3ccc(C(F)(F)F)cn3)CC2)cc1,-15.7%,-6.8%,1.5%,20.1%,16.6,0.1%[9.24 µM]
COc1cccc(CNCCSc2nnnn2C)c1OCc1ccc(F)cc1,?,.,20.6µM*,.,.,.
Cc1ccc(Cl)cc1NC(=S)N/N=C/c1cccc2ccccc12,2.91µM*,2.59µM*,4.61µM*,-3.9%,47.3,3.66µM*
COc1ccc(C(=O)CSc2nnc(CNc3nc(-c4ccccc4)cs3)n2C)cc1,?,-13.7%,?,7.3%,-15.4,-19.7%
CCNc1ncc2nc(-c3ccccc3)c(=O)n(C3CC3)c2n1,7.4%,.,-6.3%,.,.,.
C=CCn1c(C)nnc1SCC(=O)Nc1nccs1,7.8%,-0.9%,16.6%,-4.7%,-13.1,-7.7%
O=C1[C@@H]2Cc3c([nH]c4ccccc34)C(c3cccc([N+](=O)[O-])c3)N2C(=O)CN1CCCO (some centres not stated),-20.7%,-22.0%,-5.2%,-11.5%,0.0,-16.6%
COc1cccc(-c2cnc3c(c2)C(=O)N([C@H](C)CO)C[C@@H](C)[C@H](CN(C)C(=O)Nc2ccccc2F)O3)c1,-0.5%,8.9%,-0.5%,.,15.6,-2.4%
Cc1ccc(CN(C(=O)COc2ccc(Cl)c(C)c2)c2ccccn2)o1,?,.,14.6µM*,.,.,.
SMILES,DT40 TDP1 CPT,HT1080 IDH1KD tx,TDP1 cell noCPT,uPA generation,IL1B secr inh,HT1080NT lethal
COc1ccc(N2CCCC2)c(NC(=O)c2ccc([N+](=O)[O-])o2)c1,7.31µM*,-11.8%,18.4µM*,.,-70.5*,-17.3%
CC(=O)c1c(NCCc2ccccc2)nc(=S)n(-c2ccccc2)c1C,20.6µM*,-12.3%,18.4µM*,?,-101.1*,-15.3%
COc1ccc(NC(=O)Cn2c(=O)oc3cc(S(=O)(=O)NCc4ccccc4)ccc32)c(OC)c1,8.2µM*,.,6.51µM*,.,.,.
COc1ccc(OC)c(C2=NS(=O)(=O)N(C)C(C(=O)NCc3ccco3)=C2)c1,-25.0%,-4.1%,-2.6%,-0.6%,18.8,-3.2%
Cc1ccc(S(=O)(=O)Nc2ccc3c(c2)C(=O)NC3=O)cc1[N+](=O)[O-],-10.2%,3.8%,-10.1%,14.4%,14.6,0.0%
O=C(NCc1cccs1)c1ccc(CSc2nc3ccncc3n2Cc2cccc(F)c2)cc1,?,.,20.6µM*,.,.,.
O=C(COC(=O)c1ccccc1)NC1CCCC1,12.0%,24.8%,-12.1%,3.3%,4.2,25.1%
COc1ccc(CCN2CC(O)=C(c3nc4ccccc4c(=O)[nH]3)C2=N)cc1OC,?,-4.2%,18.4µM*,.,-19.1,7.5%
C[C@@H]1CN([C@@H](C)CO)C(=O)c2ccccc2-c2ccccc2CO[C@@H]1CN(C)S(=O)(=O)c1ccc(C(F)(F)F)cc1,?,-2.5%,-3.0%,.,?,16.2%
COc1ccc(-c2noc(CCC(=O)NCc3ccc(OC)cc3OC)n2)cc1,?,.,16.4µM*,.,.,.
COc1cccc(/C=N/Nc2nn3cnnc3c3ccccc23)c1,13µM*,4.1%,20.6µM*,-5.0%,-3.1,3.3%
CCCCn1nnnc1C1(C)CCC(=O)N1Cc1ccc(C)cc1 (configuration not stated),5.0%,14.3%,-9.5%,.,16.3,27.2%
COC(=O)COc1ccc(-c2ccccc2)cc1C=O,?,-13.8%,23.1µM*,1.2%,2.0,-6.8%
Cn1c(=O)c2c(nc(CN3CCN(c4ccccc4)CC3)n2CCc2ccccc2)n(C)c1=O,23.1µM*,-3.2%,23.1µM*,4.6%,-9.7,-1.2%
COC(=O)c1c(SCC(=O)Nc2cc(F)ccc2F)[nH]c2ccc(C)cc2c1=O,8.2µM*,.,8.2µM*,.,.,.
NC(=O)c1cnccc1C=Cc1ccccc1,0.8%,-6.0%,-11.0%,-1.2%,-3.4,-5.8%

# Source: PubChem BioAssay (National Center for Advancing Translational Sciences (NCATS))
